Results taken from the supplement of paper PMC11732987, “Enantioselective OTUD7B fragment discovery through chemoproteomics screening and high-throughput optimisation” (Communications Chemistry, 2025).

Assays:
Test in all cases: log2 ratio of Biotin-Ahx-Ub-VS probe labelling (fragment/DMSO); higher = less target engagement (more negative = stronger competition), active = hit call of the paper (q ≤ 0.05, log2 ratio ≤ -1)
Settings in all cases: compound concentration: 200 uM; treatment time: 3 h
[1] = target: USP34 (UniProt Q70CQ2)
USP34, sequence (Q70CQ2 whole entry, the tested form may be a part): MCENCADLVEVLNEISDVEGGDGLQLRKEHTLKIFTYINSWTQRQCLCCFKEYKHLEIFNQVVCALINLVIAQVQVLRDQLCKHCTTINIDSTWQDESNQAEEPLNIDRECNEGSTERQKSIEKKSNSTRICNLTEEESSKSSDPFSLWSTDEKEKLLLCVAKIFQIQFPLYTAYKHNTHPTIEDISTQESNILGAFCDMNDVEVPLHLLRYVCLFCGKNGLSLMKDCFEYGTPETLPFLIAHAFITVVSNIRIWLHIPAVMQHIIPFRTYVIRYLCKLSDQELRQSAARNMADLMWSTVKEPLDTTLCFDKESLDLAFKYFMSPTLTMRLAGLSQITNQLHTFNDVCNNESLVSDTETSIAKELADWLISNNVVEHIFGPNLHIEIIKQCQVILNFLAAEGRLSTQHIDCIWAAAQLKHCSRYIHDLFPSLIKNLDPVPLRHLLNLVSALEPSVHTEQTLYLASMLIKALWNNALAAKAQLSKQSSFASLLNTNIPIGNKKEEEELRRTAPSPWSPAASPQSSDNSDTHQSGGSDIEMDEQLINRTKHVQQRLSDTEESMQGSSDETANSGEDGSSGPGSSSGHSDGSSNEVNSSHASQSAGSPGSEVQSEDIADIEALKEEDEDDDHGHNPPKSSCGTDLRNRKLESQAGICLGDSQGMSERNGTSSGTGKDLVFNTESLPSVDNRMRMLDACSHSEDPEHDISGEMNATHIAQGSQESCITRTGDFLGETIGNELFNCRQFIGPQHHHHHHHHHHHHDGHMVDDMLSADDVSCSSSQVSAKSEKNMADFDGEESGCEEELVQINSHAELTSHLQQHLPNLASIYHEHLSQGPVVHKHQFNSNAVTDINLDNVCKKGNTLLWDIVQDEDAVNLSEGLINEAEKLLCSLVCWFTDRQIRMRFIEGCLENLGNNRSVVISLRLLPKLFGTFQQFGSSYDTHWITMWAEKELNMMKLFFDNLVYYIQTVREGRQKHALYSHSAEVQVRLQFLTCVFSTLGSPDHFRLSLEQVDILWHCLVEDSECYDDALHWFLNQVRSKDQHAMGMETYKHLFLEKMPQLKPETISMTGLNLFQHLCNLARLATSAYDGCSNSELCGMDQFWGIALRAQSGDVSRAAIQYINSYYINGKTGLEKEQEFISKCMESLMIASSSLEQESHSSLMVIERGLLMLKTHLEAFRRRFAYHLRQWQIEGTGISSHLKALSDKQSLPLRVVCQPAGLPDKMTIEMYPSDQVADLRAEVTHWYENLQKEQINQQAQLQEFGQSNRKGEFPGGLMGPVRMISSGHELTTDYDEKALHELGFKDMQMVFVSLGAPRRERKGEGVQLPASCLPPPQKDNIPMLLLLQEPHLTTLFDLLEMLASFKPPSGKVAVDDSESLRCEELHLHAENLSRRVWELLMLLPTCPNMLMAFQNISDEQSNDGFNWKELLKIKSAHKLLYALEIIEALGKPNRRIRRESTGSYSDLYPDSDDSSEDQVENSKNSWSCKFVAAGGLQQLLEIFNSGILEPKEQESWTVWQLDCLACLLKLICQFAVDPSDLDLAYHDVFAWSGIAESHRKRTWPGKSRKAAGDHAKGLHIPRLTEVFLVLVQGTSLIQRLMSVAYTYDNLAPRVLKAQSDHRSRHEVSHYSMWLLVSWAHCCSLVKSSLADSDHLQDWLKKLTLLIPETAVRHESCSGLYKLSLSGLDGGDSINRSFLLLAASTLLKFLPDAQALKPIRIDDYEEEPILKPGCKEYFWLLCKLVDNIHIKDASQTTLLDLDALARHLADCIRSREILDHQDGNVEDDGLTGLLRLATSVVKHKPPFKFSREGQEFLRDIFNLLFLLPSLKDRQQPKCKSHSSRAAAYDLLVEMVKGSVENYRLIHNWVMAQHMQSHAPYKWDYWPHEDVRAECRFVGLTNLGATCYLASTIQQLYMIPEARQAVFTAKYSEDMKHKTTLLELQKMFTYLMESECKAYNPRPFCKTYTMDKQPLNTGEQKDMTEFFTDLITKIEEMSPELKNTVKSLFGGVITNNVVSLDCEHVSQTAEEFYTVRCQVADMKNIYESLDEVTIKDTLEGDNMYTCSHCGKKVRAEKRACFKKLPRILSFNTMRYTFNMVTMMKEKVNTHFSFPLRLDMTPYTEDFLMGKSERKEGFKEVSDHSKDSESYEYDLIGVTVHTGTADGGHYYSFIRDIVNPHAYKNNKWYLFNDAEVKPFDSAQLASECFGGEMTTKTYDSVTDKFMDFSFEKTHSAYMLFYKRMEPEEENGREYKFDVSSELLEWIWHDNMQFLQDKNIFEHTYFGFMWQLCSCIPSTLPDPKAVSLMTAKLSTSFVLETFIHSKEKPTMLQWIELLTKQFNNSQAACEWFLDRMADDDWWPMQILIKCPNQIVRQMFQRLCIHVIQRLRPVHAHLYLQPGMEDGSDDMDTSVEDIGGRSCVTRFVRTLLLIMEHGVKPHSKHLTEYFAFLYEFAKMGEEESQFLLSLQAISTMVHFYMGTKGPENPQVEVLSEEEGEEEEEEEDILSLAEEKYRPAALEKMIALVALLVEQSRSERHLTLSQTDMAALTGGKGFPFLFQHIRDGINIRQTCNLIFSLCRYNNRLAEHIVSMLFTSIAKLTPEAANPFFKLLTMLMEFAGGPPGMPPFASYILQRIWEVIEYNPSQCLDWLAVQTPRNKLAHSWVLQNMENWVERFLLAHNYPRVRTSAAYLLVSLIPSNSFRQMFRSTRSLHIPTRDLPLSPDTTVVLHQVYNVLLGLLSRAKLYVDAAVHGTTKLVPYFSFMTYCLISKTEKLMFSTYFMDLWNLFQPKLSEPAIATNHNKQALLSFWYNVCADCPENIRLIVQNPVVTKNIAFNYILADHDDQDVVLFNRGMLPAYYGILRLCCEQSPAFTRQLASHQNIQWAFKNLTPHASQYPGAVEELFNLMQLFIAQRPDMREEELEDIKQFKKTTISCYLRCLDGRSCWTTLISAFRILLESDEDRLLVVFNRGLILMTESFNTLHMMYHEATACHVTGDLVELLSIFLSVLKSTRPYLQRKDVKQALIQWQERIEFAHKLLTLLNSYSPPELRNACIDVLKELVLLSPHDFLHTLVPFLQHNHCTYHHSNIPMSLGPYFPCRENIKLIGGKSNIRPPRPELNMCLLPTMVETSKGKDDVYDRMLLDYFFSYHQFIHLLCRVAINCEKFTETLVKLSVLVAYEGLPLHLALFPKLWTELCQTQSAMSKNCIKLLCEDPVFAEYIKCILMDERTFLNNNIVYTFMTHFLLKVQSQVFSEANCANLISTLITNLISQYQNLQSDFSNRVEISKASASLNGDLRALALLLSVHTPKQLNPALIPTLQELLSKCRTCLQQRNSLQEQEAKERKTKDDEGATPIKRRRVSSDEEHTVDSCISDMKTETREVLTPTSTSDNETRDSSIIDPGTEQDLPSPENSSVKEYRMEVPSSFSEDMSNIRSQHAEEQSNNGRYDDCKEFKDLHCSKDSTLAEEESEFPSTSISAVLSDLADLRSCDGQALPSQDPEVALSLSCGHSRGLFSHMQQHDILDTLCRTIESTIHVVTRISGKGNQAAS
How it was run: (§1)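 Labelling with Biotin-Ahx-Ub-VS (0.5 µM final, 1 h) followed a 3 h triplicate treatment of HEK293T lysate (495 µg per sample, Tris/CHAPS/IGEPAL buffer with protease inhibitors) with fragment at 200 µM or vehicle. Labelled DUBs were NeutrAvidin-enriched, digested with LysC and trypsin, and run by diaPASEF LC-MS/MS. The values, average log2 fragment/vehicle ratios by unpaired t-test, come from global-median-normalised Spectronaut label-free quantities. Proteins with ≥2 unique peptides were used.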

[2] = target: T1, USP36 (UniProt Q9P275)
T1 sequence (whole entry): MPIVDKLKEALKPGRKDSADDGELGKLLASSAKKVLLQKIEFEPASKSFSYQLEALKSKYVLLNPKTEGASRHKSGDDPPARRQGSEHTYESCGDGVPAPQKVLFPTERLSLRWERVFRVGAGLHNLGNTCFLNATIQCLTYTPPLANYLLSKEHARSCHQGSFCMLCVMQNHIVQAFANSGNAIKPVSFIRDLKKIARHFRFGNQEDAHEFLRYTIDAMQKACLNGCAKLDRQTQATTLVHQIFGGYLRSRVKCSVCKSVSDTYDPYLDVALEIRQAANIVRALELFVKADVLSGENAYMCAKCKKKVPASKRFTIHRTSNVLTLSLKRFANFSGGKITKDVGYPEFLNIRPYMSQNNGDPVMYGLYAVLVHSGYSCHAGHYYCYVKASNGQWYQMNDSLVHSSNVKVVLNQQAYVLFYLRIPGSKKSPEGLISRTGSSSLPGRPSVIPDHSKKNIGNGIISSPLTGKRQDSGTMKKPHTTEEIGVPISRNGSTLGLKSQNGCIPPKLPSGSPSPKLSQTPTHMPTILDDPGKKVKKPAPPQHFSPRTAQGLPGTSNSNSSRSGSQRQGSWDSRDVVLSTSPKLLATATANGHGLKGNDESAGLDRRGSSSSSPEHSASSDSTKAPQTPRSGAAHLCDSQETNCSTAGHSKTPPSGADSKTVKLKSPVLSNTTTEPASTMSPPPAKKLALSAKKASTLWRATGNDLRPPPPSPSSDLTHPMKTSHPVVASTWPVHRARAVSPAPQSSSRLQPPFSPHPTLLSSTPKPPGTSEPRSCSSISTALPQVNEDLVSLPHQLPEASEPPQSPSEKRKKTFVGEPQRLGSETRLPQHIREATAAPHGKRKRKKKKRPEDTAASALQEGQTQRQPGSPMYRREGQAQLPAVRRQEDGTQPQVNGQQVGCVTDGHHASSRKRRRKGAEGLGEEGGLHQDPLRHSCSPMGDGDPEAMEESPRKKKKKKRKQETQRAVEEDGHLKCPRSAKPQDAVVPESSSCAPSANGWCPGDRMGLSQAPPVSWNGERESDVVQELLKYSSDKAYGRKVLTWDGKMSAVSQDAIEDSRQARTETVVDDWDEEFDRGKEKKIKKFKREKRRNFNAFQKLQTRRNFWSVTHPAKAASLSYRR
How it was run: as §1

[3] = target: T2, USP38 (UniProt Q8NB14)
T2 sequence (whole entry): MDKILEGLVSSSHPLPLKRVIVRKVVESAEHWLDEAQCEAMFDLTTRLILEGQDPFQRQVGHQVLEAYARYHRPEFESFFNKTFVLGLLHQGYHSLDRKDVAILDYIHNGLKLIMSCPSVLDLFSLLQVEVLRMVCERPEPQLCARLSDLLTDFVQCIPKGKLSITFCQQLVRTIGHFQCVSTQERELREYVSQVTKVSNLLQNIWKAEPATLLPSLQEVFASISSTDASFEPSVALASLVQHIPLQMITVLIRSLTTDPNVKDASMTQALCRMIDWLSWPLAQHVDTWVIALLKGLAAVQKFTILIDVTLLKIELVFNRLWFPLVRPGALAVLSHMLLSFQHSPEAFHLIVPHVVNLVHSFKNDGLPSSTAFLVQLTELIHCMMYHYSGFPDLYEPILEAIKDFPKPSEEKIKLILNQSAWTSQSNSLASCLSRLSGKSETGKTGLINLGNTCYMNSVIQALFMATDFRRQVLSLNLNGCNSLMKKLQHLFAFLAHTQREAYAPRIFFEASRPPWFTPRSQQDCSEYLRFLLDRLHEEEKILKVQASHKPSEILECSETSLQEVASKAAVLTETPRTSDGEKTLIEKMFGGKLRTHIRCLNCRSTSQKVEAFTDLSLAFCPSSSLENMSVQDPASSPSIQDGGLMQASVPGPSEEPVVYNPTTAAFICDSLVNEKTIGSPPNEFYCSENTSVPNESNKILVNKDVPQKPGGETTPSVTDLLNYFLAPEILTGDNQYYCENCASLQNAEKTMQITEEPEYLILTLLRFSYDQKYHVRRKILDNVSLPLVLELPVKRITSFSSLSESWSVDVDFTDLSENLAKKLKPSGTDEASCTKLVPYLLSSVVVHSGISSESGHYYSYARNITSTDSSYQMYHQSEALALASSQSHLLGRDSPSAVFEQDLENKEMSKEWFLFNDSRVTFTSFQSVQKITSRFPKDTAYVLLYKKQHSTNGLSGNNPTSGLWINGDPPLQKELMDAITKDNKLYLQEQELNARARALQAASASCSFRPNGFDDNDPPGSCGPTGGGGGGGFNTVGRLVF
How it was run: as §1

[4] = target: T3, USP39 (UniProt Q53GS9)
T3 sequence (whole entry): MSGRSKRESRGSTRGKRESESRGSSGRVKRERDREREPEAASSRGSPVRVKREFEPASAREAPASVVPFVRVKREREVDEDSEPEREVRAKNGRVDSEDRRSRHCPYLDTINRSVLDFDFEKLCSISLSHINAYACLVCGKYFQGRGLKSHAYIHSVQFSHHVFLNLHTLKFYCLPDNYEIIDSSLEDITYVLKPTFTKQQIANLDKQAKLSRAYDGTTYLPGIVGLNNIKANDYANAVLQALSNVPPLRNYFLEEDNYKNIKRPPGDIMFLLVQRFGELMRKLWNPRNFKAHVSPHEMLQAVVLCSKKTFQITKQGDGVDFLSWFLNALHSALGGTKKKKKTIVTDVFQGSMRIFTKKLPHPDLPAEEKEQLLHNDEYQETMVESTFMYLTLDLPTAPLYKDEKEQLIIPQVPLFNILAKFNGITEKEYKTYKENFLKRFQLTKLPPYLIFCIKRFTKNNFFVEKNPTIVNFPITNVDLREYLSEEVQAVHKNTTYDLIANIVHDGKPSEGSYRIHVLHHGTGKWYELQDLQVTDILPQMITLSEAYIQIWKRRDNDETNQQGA
How it was run: as §1

[5] = target: T4, USP4 (UniProt Q13107)
T4 sequence (whole entry): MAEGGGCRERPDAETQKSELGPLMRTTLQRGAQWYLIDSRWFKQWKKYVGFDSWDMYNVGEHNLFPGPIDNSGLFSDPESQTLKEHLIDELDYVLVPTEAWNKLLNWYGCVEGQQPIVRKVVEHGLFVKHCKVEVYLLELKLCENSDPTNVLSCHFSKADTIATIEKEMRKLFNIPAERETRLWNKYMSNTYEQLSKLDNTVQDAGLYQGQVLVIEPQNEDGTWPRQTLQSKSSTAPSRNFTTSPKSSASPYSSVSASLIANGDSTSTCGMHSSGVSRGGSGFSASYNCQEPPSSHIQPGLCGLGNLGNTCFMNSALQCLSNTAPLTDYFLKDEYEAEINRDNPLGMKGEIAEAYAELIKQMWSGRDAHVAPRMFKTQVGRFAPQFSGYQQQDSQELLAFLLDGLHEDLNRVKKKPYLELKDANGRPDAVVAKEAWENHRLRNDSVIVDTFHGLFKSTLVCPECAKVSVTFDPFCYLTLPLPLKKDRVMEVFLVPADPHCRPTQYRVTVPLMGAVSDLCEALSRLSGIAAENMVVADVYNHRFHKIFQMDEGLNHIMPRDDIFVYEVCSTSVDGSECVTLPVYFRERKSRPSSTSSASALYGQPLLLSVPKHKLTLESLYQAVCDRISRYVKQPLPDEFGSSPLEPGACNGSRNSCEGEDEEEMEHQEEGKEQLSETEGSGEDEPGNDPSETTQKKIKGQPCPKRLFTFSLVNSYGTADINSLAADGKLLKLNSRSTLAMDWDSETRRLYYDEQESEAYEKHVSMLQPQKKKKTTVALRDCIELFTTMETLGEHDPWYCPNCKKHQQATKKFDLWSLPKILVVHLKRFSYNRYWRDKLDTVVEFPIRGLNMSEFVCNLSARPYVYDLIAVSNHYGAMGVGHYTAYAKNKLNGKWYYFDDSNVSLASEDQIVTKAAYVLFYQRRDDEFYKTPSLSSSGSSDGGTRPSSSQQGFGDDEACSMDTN
How it was run: as §1

Measured: log2 ratio of Biotin-Ahx-Ub-VS probe labelling

Cl.Cn1ncc2c1CCCC2NC(=O)CCl (stereo not given)
inactive: [1] -0.0828 | [2] -0.298 | [3] -0.175 | [4] -0.0961 | [5] 0.00214
